In PubChem BioAssay AID1159506 (National Center for Advancing Translational Sciences (NCATS), 2015):
Over roughly 59,000 sequences, the read-out has its median near -0.00055; the lowest 2% begin near -2. This is one part of a sample in which the lowest values are shown more often than they occur.

Test: Identification of proteins required for the processing of the EWS-FLI1 nascent transcript;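 further: robust z of luciferase light less the median z of siRNAs with the same seed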
Settings: TC32 Ewing sarcoma NR0B1-luc vs CMV-luc (EWS-FLI1 target promoter against control promoter), 48 h; screened at 20 nM (by protocol)
Method in brief: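 Parallel TC32-NR0B1-luc and TC32-CMV-luc reverse transfections with 20 nM siRNA in RPMI-1640/10% FBS, luciferase measured 48 h later. Seed-adjusted z-scores from normalized, z-score-MAD transformed data; AllStars negative and siGL4 controls on each plate.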

Sequence	seed-corrected z-score
UCAUAGGUCACAAAGGUGC against KIF9	0.0712
ACAGUACAUAGUAGGGUGG against PRR34	-2.82
UUUCGGUAGUAGGAUUUCC against RBAK	0.44
UUCCGGUCAUAAUUCAGCC against PPFIA4	-0.228
AUAGUUGCAAUCAAACGAG against SFT2D2	-3.87
UGUUGACAAACCAUCUUUC against PDPN	0.381
AUAGAUACCUAGGUCAACC against NEU3	0.24
UCUCGAUUGAGGGUGGUUG against FLRT3	0.383
UUAGGGAUGACGUGGGUGC against GRIN1	-2.06
UCAGGAUCUGUGGAUACUG against COPB2	-2.55
UCUCAGGAUAGGAACCACC against SPRR2G	-0.114
UCUCCAUAAACAUACAGGC against LACE1	1.68
AAACACUCCACUGAUGUGC against IFT140	-0.256
UAGGUGUUGAUGAUCUCCC against XAB2	-2.44
UGAGUUCUGAUCGCAGUUC against MCC	-0.00975
UGAGCUCUGAGAAUUGAGG against POM121	0.483
AAAUAGUUCUCAGUCAUUC against RBM38	0.473
UCGAUGAACAACCAUAUGC against PRKAA2	0.499
UUGGGCUUCUUCCUAAUGC against SLC16A3	-0.147
UGUUUGAUCUGUAAAAUGG against C15orf32	-1.58
UCAACUUCCAUGAUUUUCC against IGF2BP2	-0.332
UUAGCUUCAACGGUGUUAC against E2F8	-1.58
AAAUGUGAACCUGUGCUUG against MTUS2-AS1	1.42

Sequence	seed-corrected z-score
UUAGAGUUGGUGAUGAGCA against GALK1	1.7
ACAAUUUUAGCUGUAACCC against OC90	0.989
UUCUUUACAUGCUGCAUUC against GALNT11	0.394
UAUUGAAGGACUCCUGAUC against RAB1A	0.0899
UUAUAUAUCUCCUGGAGCG against AGPAT3	-0.537
AUCGUCCCAGUAAAUGUCC against BEST3	-0.819
UUCGCUUCCAGUUCACCUC against MBOAT1	0.704
UCUUGAUAAGAGACCAGCU against PRR3	0.373
UACUUCUAUGUAGAGGUCC against AKIP1	-0.138
UGAGUCAAUGAUGCGCUUC against SFN	2.54
UUGUGGAACAUCAUGUCUU against ADCY6	1.34
UUUAUAGUCAAUGGUAUUG against TAF1D	-0.19
AUCUUGGACAGAUAUAAUC against RNF126	-2.4
UUUGCGAAACUCCAAGUCC against LMNB1	-0.159
AUAGUGCUCAUGAACAUGG against OR7G1	0.135
UAGAAUCCCACUGCGAUGC against TTYH3	-0.966
UGUUGUAGCACUUGGCUUU against IFITM5	-3.59
UCUGUUCAAUACUUAAACC against PRUNE2	-0.544
AAGUCUGCGAUUAAAGCUG against DTNBP1	-2.27
AAAAAUAUCUGUGAUUCUG against WNK1	0.399
AACCGCUCCAUUUUUGCUC against POM121L12	0.212
UAGAGCACAGGAUAGAACC against RAP1GAP	0.295
AUACUCCACACCACAAAGC against LTB4R	0.354

Sequence	seed-corrected z-score
UUACUUAGUCUUGUGGUGG against HIST1H2AJ	0.917
UUGUUGGACAAGUCGAUGG against LRRC57	0.339
UCACGAAGAGUUGCAACUG against ALB	-3.99
UACAGGUAAACAGGUCGUG against SKINT1L	-3.34
AAAUAAUCCUGUCUACUCC against BOD1	0.629
AUAGAGCUUAUAGAAGCGG against USP11	0.792
AUAGUUGCAGGAAACUUCU against LOC441907	-2.67
UAUCUUUUCCCAGUUGGAC against MSRB3	-2.11
UAGUCGUCAAGCACUUGGU against SFTPB	-0.3
UUUGUGACCAGCAAUCUGC against PLA2G2F	-0.775
AAAUGUCUUAGGGAUUGGG against ITPRIPL1	-2.1
AAUACGAUGACAAUAAGGC against FAM200A	-0.251
UUCUUAGACACGUAGUACC against KAT2B	0.834
UCCGUUUUCCACGUAGUGC against FRMD1	-0.836
UUUGGAAUCCUUUACUUGG against GLE1	0.251
UUCGUGCUGGGUUAUCUCG against COL24A1	0.737
AAGCUUUUCGUAGUCCUCA against NMRAL1	0.164
UUCAUUCUCUGCAAAAUCC against NSMCE1	-0.305
UUUAGUUCCAGUGCCUUAG against CCDC151	0.491
UUAGCAGCUUGUUAAUUUC against ISY1	-0.616
UUGCAGAUCUUUUCGCACC against S100A9	-0.59
AGACGAUCAAGCUCUGGUG against CYB5R4	-0.548
UUCGUAUUAAGAACUGCAG against PSMD1	-2.79

Sequence	seed-corrected z-score
UUCACUCUCAAACUGGUCC against CNOT3	-0.499
AAACCGUCCUUCCUCAUGC against IL16	0.0574
UUAUCUAUACAAAGCAGAC against KLRC3	-0.377
AUACGAUAAGCAGAGGAGG against GLT8D1	-0.112
UCACGGUCAUCAUCUAGGG against FOPNL	-2.56
UGAGUCAUCCACGCAGUUC against PSCA	0.371
UUCUGUGCUACUUUGUGCU against SSR3	1.19
AACUGGUUAUGGUAGUUGC against RMI2	-2.9
UAAUCUAAUCCUUCUAAAG against PCDHGA7	1.3
AUGGUGUCAAGAAUAAGGC against ROPN1L	1.14
AGUCUUAUCAGCACCCUUU against MTPN	-11.9
AUAGGUUCCUCUAUAUGUG against ZNF396	1.53
UGCCCAUCCACAUUGUCCU against REXO1	-0.116
AAUGUUGUAGUUGAUUAGC against CCDC178	-0.836
AUCGGAUACCGUGAGAUCC against OXA1L	0.367
AUCUCUGUAAGAUUGAUUC against ELMOD2	0.0598
AUAGGCUUUAUCAAGAUCG against MPP5	0.288
UACGAUGAUAGCCUUGACC against CNOT10	-0.215
AUCCAGUUCACGUAGGCAG against TPSG1	-2.87
AAACGUACAUGAUGGGAGC against GPR155	-0.807
AGAGGUUGUACAUUCUUCG against SESN2	-2.47
UGAGGGUUUAGCAUCAAGC against PCGF1	-1.47
AACGUAAUAAAAGUCUUGC against SERHL	0.571

Sequence	seed-corrected z-score
UUUCCAAUAUUUGAAGGUG against IFNK	-0.532
UUAGCUGCUAGAAACAAGG against CCNT1	-2.99
UAAGCACACAUUUACUUGG against HIST1H2BG	0.782
AAGAGUAAUAGGCAAUUUC against SLC19A2	-0.574
UCUAUGUCGGGAUCGGUGC against LINC00467	0.416
UAACCUAUCAUAUUGGUAG against DDX17	0.216
GUUGUAUUCGUCGUCGUCC against NKX6-2	0.127
UCAUUGAAGUGCUUAGUGG against RASGRF1	-0.277
UCACGUACAAGAGCACUCG against GRHL2	0.132
UAUGGAGCAGGUAAUAGAG against ZNF311	0.514
UGACUUGACUCCGAUCUGC against AP2A1	-0.384
UCAGCAUCAACAUAAUGCG against TAS2R40	-1.07
UCUUCGUUGAGUGCAUCCC against SOCS2-AS1	-0.904
UCGUUUUUGACUACCAGGG against PHKB	0.853
UAGUUGAAGAGGGCGUGGG against TAS1R3	-0.153
UUCGAUACCAGCCGGUAGC against F8A2	-12.9
UUUUUGGGUUGUGCGAUGG against CLDN8	-0.531
UAUUGAAGCAACUAGGAUG against KIAA0754	-0.869
UAAUUGACCAGCUUACUAC against PRAMEF2	1.04
UUUCGUUGGACUUACUUGG against SPP1	-0.831
UCACAAUUUAGUGUAAUAG against ETFBKMT	0.195
UUAAUUCCCGUGCCCUUGG against PON2	-3.2
UUAUUAUGUAUGCAUCUGG against LINC00632	-0.334

Sequence	seed-corrected z-score
UCAAUGCCUCUGAUUGUUG against SPATA31D5P	-1.51
UACAGCUAAACUGUACAGC against ORC6	-2.09
UCGUUGUAUACUUUGGUGC against PRKAR2B	-0.139
AACUGGAUAGGAGGACUGC against HSF5	-0.327
UACGAUCAUUGCACUGUCC against FBN1	-0.21
UAACUAUAGUGGUUAGGUC against IL7R	-0.304
AGAAAAUCUAUCUUCCUCU against PFDN5	-0.0703
AGUAGAAAGACCAUGCUUG against TUBB2A	0.712
UCUUGUCGAAAAGCUCACC against KIAA1161	0.789
UUUCAUCCUAGAAACUCCC against SLC45A3	0.412
UUUGAUAACAGUUCACUGG against PLAG1	1.2
UGAAGGUUUGGAGCAAACU against RPL15P17	0.127
UAUUUGACUAGGCGACUUC against NET1	-2.17
UCUUUGUUCCAUCAUGACC against NDUFAF7	0.211
UGUUGUAGAAGGUAAACCC against CLRN3	-2.64
AAUCUUCCCAUUCUCGUCC against NAA10	0.136
UGGUCUAAGGCUUUGAUGC against KLK2	-0.348
AUCGCUCCCAUAGUUCACC against KRT20	-0.0454
